According to PubChem BioAssay (NCI):
This is part of a sample that, as a whole, favours compounds with a hit. Of some 83,000 tested, about 20% had one in any assay.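 Percent growth is the endpoint: 0 to 100 indicates growth inhibition (40 means 60% inhibition), 0 means no net growth, and negative values indicate cell death.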 Values without a mark were called inactive. Calls of active or inactive are those of the source. Rule for the calls: active = growth percent below 10; inactive = the rest.

How the values were obtained:
Assay in all cases: NCI-60 one-dose screen, 48 h (100 = growth as untreated, 0 = no growth, -100 = all killed)
Conditions in all cases: 10 µM unless noted
[1] = tested on: SNB-75 CNS
[2] = tested on: SNB-19 CNS
[3] = tested on: U251 CNS
[4] = tested on: PC-3 prostate
[5] = tested on: SK-MEL-5 melanoma
[6] = tested on: UACC-62 melanoma
[7] = tested on: LOX IMVI melanoma
[8] = tested on: SK-MEL-28 melanoma
[9] = tested on: SK-MEL-2 melanoma
[10] = tested on: SN12C renal
[11] = tested on: UO-31 renal
[12] = tested on: TK-10 renal
[13] = tested on: ACHN renal
[14] = tested on: CAKI-1 renal
[15] = tested on: A498 renal
[16] = tested on: CCRF-CEM leukemia
[17] = tested on: MOLT-4 leukemia
[18] = tested on: HT29 colon
[19] = tested on: EKVX NSCLC
[20] = tested on: SR leukemia

| SMILES | growth [1] | growth [2] | growth [3] | growth [4] | growth [5] | growth [6] | growth [7] | growth [8] | growth [9] | growth [10] | growth [11] | growth [12] | growth [13] | growth [14] | growth [15] | growth [16] | growth [17] | growth [18] | growth [19] | growth [20] |
| --- | --- | --- | --- | --- | --- | --- | --- | --- | --- | --- | --- | --- | --- | --- | --- | --- | --- | --- | --- | --- |
| O=C1/C(=C/c2ccc([N+](=O)[O-])s2)Oc2ccc(Br)cc21 | -16.1% (active) | -15.3% (active) | -87.9% (active) | -62.3% (active) | -89.1% (active) | -83.4% (active) | -75.6% (active) | -66.4% (active) | -62.2% (active) | -32.5% (active) | -87.4% (active) | -25.3% (active) | -64% (active) | -16.3% (active) | -32.8% (active) | -3.33% (active) | -16.8% (active) |  |  |  |
| Cc1c(C(N)=O)sc2c1c(=O)n(Cc1ccccc1)c1nnc(S(=O)(=O)CC(=O)Nc3ccc(Cl)cc3)n21 |  | 64.9% | 35.2% | 35% | 55.2% | 67.4% | 44.1% |  | 33.1% | 56% | 87% | 18% | 10.1% | 68.2% | 22.6% |  |  | 21.9% | 43.6% |  |
| CC(C)[O-].CC(C)[O-].CN(CCN(C)Cc1cc(F)cc(F)c1[O-])Cc1cc(F)cc(F)c1[O-].[Ti+4] |  |  | 4.7% (active) | 15.9% | -59.5% (active) | -22.8% (active) | -39% (active) | -23.3% (active) | -52% (active) | 19.7% | -14.5% (active) | -12.6% (active) | 9.76% (active) | -11.1% (active) |  | 16.4% | 8.02% (active) | -25.7% (active) | -8.9% (active) | 1.21% (active) |
| CC(c1ccccn1)C(C)(O)C(C)c1ccccn1 (centres undefined) | 99.7% | 98.9% | 98.7% | 98.9% | 105% | 95.6% | 95.6% | 111% | 105% | 103% | 90.2% | 99.6% | 103% | 104% | 105% | 114% | 65.1% |  | 95.3% |  |
| c1cncc(CNc2ccccc2-c2nnc(Nc3ccc4c(c3)OCO4)o2)c1 |  | 38.7% |  | 27.9% | -4.21% (active) | 3.81% (active) | 8.28% (active) | 43.7% | 65.8% | 28.8% | 40.7% | 50% | 32.2% | 9.02% (active) | -0.133% (active) | 19% |  | 8.59% (active) | 35.3% |  |
| C=CCOc1ccc2c(c1)CC[C@@H]1[C@@H]2CC[C@@]2(C)[C@H]1CC[C@]2(C)O | 93.3% | 110% | 74.7% |  | 95.3% | 85% | 76.2% | 97.2% |  | 96.7% |  | 56.7% | 85.8% | 75.4% | 90.5% | 70.7% | 72.5% |  | 82% | 58% |
| Clc1ccc([C@@H]2C[C@@H]3Cc4cc(Br)c5ccccc5c4N2O3)c(Cl)c1 | 56.2% | 83.8% | 60.6% |  | 93.8% | 62.8% | 72.1% | 69.9% |  | 96.8% | 64% | 90.2% | 81.6% | 73.6% | 87% | 66.5% | 78% |  | 108% | 20.8% |
| COc1ccc(-c2cc(Cc3cccs3)c(=O)n(Cn3ccc4ccccc43)n2)cc1 | 92.6% | 102% | 104% |  | 104% | 87.7% | 96.5% | 114% |  | 97.7% |  | 98.1% | 102% | 95.7% | 98.9% | 66% | 97.5% |  | 101% | 87% |
| COC(=O)CCC1=C(CC(=O)OC)C(C)=N/C1=C\c1[nH]c(-c2ccc[nH]2)cc1OC | 12.9% | 69.3% | 26.5% |  | -22.7% (active) | -4.87% (active) | -48.3% (active) | 56.9% |  | 38.7% | -25.3% (active) | 28.3% | 15.5% | 24.7% | 72.1% | 2.36% (active) | -6.53% (active) |  | 61.5% | -24.6% (active) |
| O=[N+]([O-])c1ccc(N/N=C/c2c(O)ccc3ccccc23)nc1 | 69.3% | 62.7% | 35.8% |  | 40% | 41.7% | 21% | 64.8% |  | 49.4% | 9.52% (active) | 47.3% | 15% | 6.36% (active) | 111% | 2.5% (active) |  |  | 32.3% | 14.1% |
| CCC(O)C(C)(C)C (centres undefined) | 108% | 109% |  | 108% | 113% | 104% | 93% | 121% | 129% | 101% | 101% | 98.8% | 110% | 94.3% | 96.3% | 116% | 111% |  | 99% | 110% |
| c1coc([C@@H]2C[C@@H]3Cc4ccc5ccccc5c4N2O3)c1 | 89.2% | 104% | 102% |  | 101% | 103% | 103% | 111% |  | 108% | 75% | 88.6% | 107% | 84.7% | 90.2% | 79% | 73.7% |  | 103% | 88.8% |
| Clc1ccccc1[C@@H]1C[C@@H]2Cc3cc(Br)c4ccccc4c3N1O2 | 4.57% (active) | 38.2% | 34.4% |  | 30.2% | 24.4% | 37% | 47.5% |  | 44.3% | 40.3% | 63.6% | 53.5% | 40.4% | 15.7% |  | 17.2% |  | 70% | 3.11% (active) |
| CCOc1cc(-c2ccc[nH]2)[nH]c1/C=C1\N=C(C)C(C(=O)OC)=C1C | -65% (active) | 11.9% | -62.4% (active) |  | -93% (active) | -74.7% (active) | -56.5% (active) | -83.5% (active) |  | -75.8% (active) | -79.9% (active) | -85.8% (active) | -76.8% (active) | -49.2% (active) | -74% (active) | -37.8% (active) | -53.8% (active) |  | -50.3% (active) | -45.5% (active) |
| CC1=CSC2=NCCN12 | 98.4% | 101% | 109% |  | 106% | 100% | 94.4% | 118% |  | 99.5% | 77.6% | 97.7% | 110% | 93.5% | 118% | 93.6% | 102% |  |  | 93.1% |
| N=C(N)/N=C(\CCc1nc2ccccc2[nH]1)c1nc2ccccc2[nH]1 | 82.5% | 93.6% | 103% |  | 98% | 82.2% | 85.4% | 100% |  | 85.6% | 67.6% | 105% | 92.3% | 93.6% | 111% | 99.5% |  |  | 92.7% | 83.9% |
| O=C(CCc1nnc(Cn2cncn2)o1)c1nc2ccccc2[nH]1 | 99.1% | 111% | 103% |  | 105% | 97.9% | 94.4% | 105% |  | 92.6% | 92.4% | 108% | 113% | 102% | 96% | 96.4% | 92.4% |  | 116% | 82% |
| COc1ccc2nccc(/C=C/c3ccnc4ccc(OC)cc34)c2c1 | 102% | 109% | 107% |  | 116% | 109% | 106% | 92.8% | 112% | 118% | 97% | 148% | 102% |  | 87.9% | 59.6% | 33.1% |  |  | 21.4% |
| COC(=O)CCC1=C(C)/C(=C/c2[nH]c(-c3ccc[nH]3)cc2OC)N=C1C | -32% (active) | 44.7% | -1.49% (active) |  | -92% (active) | -49.6% (active) | -64.3% (active) | -0.539% (active) |  | 34.8% | -50.9% (active) |  | 8.35% (active) | 11.1% | 66.8% | -23.6% (active) | -28.3% (active) |  | 46.4% | -32.1% (active) |
